The list is not random: actives were taken first. Their share in the collection is about 2.1%.
U2OS ROS induce = inducers of reactive oxygen species in cancer cells; AID 624156; hit rate 2% among 46,000; ROS induction (% of piperlongumine), % at 10 µM; U2OS ROS induction, H2DCF-DA fluorescence; in the data active = ROS induction above about 79%, passing the limit was not always enough; inconclusive = no clear call, values can overlap the other calls;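 also: 0% = DMSO vehicle median and 100% = reference compound median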
YB-1 expr inh = YB-1 expression inhibition | U2OS, qRT-PCR YB-1 vs CDIP delta delta Cp, 16 h; stronger effect = higher value; zero = DMSO, each unit about twofold | delta delta Cp (YB-1 minus CDIP) (no concentration beside the values) | hit rate 0.37% among 30,000;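 active = delta delta Cp rounded down to an integer at or above 3, about 3 SD of DMSO wells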;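 also: higher means less YB-1 transcript or more CDIP transcript relative to DMSO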
Active calls of the source: *; ? = inconclusive; / = not tested or not shown.

SMILES	U2OS ROS induce	YB-1 expr inh
C[C@@H]1CCCCO[C@H](CN(C)C(=O)C2CCCCC2)[C@@H](C)CN([C@H](C)CO)C(=O)c2cc(NS(=O)(=O)c3ccc(Cl)cc3)ccc2O1	35.1	0.293
N#C/C(=C\Nc1cnccn1)S(=O)(=O)c1ccc(C(F)(F)F)cn1	15.1	-0.191
Cc1noc(C)c1NC(=O)Nc1ccc2c(c1)C(=O)N([C@@H](C)CO)C[C@@H](C)[C@@H](CN(C)C(=O)Nc1c(C)noc1C)O2	1.5	-0.45
CCC1CCc2nc3sc(C(=O)NCCc4ccc(OC)cc4)c(N)c3cc2C1 (stereo unspecified)	-0.5	/
C=CC1(C)C[C@H](OC(=O)C(C)CO)[C@H]2C(=C)C(=O)O[C@@H]2C1C(=C)CO (stereo partly specified)	134.1*	-0.11
O=C1N(Cc2ccccc2)Cc2ccccc2[C@@H]2OC(c3ccc(OCCCO)cc3)=N[C@]12CCS(=O)(=O)c1ccccc1	?	-0.245
C/C(=C/c1ccccc1)C(=O)Nc1ccc2nc3n(c(=O)c2c1)CCCCC3	7.9	/
Cc1ccccc1NC(=O)c1cnn2c(C(F)(F)F)cc(-c3ccco3)nc12	7.5	0.153
C[C@H](CO)N1C[C@H](C)[C@@H](CN(C)Cc2ccc(Oc3ccccc3)cc2)Oc2c(NC(=O)c3cnccn3)cccc2C1=O	134.3*	-0.606
C[C@@H]1CN([C@H](C)CO)C(=O)c2cccc(NC(=O)CCCCCC(=O)Nc3ccccc3N)c2O[C@@H]1CN(C)Cc1ccc(C(F)(F)F)cc1	57.1	0.215
Cc1ccc(S(=O)(=O)Nc2ccc3c(c2)C(=O)N([C@H](C)CO)C[C@H](C)[C@@H](CN(C)CC2CCCCC2)OCCCC[C@@H](C)O3)cc1	12.4	-0.149
COC(=O)C(CC#Cc1ccc2c(c1)[C@]1(C(=O)N2)[C@H](C(=O)N2CCCCCCC2)[C@H]2C(=O)O[C@H](c3ccccc3)[C@H](c3ccccc3)N2[C@@H]1c1ccc(OCCO)cc1)C(=O)OC	103.9*	-0.102
COc1cccc(-c2cnc3c(c2)C(=O)N([C@H](C)CO)C[C@H](C)[C@H](CN(C)C(=O)Nc2ccc4c(c2)OCO4)O3)c1	93.9*	-0.567
N#Cc1c(-c2ccccc2Cl)c(C#N)c2nc3ccccc3n2c1N	69.7	/
COC(=O)C1=C(C)NC(=S)NC1c1cn(-c2ccccc2)nc1-c1cccs1 (stereo unspecified)	19.8	/
CC(C)COC(=O)C(C)Oc1ccc2c3c(c(=O)oc2c1)CCC3 (stereo unspecified)	121.9*	/
C[C@@H]1CN([C@H](C)CO)C(=O)Cc2cc(NS(=O)(=O)c3ccccc3)ccc2O[C@@H]1CN(C)S(=O)(=O)c1ccccc1	13.2	-0.107
C[C@H]1CN([C@@H](C)CO)C(=O)Cc2cc(NS(=O)(=O)c3ccc(F)cc3)ccc2O[C@H]1CN(C)Cc1ccc2c(c1)OCO2	109.4*	0.000917
Cc1ccc(S(=O)(=O)N(C)CC(=O)Nc2cc(Cl)ccc2Oc2ccccc2)cc1	89.8*	/
CC(C)NC(=O)N(C)C[C@@H]1OCCCC[C@@H](C)Oc2ccc(NS(=O)(=O)c3ccc(Cl)cc3)cc2C(=O)N([C@H](C)CO)C[C@@H]1C	10.8	0.0662
CCCSc1nc2c([nH]c3ccccc32)c(=O)n1-c1cc(C)cc(C)c1	-4.9	/
CC(O)CC(=O)c1cc(O)ccc1O (stereo unspecified)	-4.5	4.61*
C[C@H](CO)N1C[C@H](C)[C@H](CN(C)S(=O)(=O)c2cn(C)cn2)Oc2ncc(C#Cc3ccccc3)cc2C1=O	119.6*	0.0851
C[C@@H]1CCCCO[C@@H](CN(C)S(=O)(=O)c2cccs2)[C@@H](C)CN([C@H](C)CO)C(=O)c2cc(NS(=O)(=O)c3ccc(F)cc3)ccc2O1	101.7*	-0.233
O=S(=O)(NCC1CCCO1)c1ccc(Br)cc1 (stereo unspecified)	29.6	-0.138
SMILES	U2OS ROS induce	YB-1 expr inh
C=C1C(=O)O[C@@H]2C=C(C)[C@@H]3CC[C@@](C)(O)[C@@H]3C[C@H]12	-3.0	0.0735
COc1ccc(Cl)cc1NS(C)(=O)=O	-7.9	/
COc1ccc2nc3[nH]nc(NC(=O)Cc4ccccc4OC)c3cc2c1	-4.0	/
Cc1ccc2nc(Nc3nc(CSc4nc5ccccc5s4)cc(=O)[nH]3)nc(C)c2c1	165.7*	/
N#CC1=C(N)C(C#N)(C#N)C2(C(=O)N(Cc3ccccc3)c3ccccc32)C2CCCC=C12 (stereo unspecified)	126.5*	0.0388
O=C(c1ccc(Cl)cc1)N1CCN(c2ccc([N+](=O)[O-])c(NCc3ccccn3)c2)CC1	4.5	/
O=C(CCC(=O)Nc1cccc2ccccc12)Nc1cccc2ccccc12	-6.2	/
O=C(c1ccco1)N1CCN(c2ncnc3nc[nH]c23)CC1	-7.8	/
COc1cccc(Nc2nnc(-c3cc4cccc(OC)c4oc3=O)s2)c1	-10.0	/
O=C(CSc1ncnc2c1nnn2-c1ccc(F)cc1)N1CCCc2ccccc21	22.3	/
COc1ccc(-c2cc(=O)c3ccccc3o2)cc1	10.4	-0.19
C/C=C/C=C/C(=O)c1cc(C)c(O)c(C)c1O	101.9*	-0.436

Screens from PubChem.
